# What was measured:
# Assay in all cases: DAPPL (digital affinity profiling via proximity ligation, sequencing); 10 mM Tris-HCl pH 7.5, 50 mM NaCl, 1 mM DTT, 4% glycerol, room temperature, 30 min; GST-TFs on glutathione beads, 16-mer random dsDNA library, 0.1% formaldehyde crosslink after washing; high values mean tight binding
# Details in all cases: protein: recombinant; tags: N-terminal GST; dsDNA, one strand shown
# FLI1 = molecular target: T1, FLI1 (Homo sapiens, UniProt Q01543 1-452)
# T1 sequence: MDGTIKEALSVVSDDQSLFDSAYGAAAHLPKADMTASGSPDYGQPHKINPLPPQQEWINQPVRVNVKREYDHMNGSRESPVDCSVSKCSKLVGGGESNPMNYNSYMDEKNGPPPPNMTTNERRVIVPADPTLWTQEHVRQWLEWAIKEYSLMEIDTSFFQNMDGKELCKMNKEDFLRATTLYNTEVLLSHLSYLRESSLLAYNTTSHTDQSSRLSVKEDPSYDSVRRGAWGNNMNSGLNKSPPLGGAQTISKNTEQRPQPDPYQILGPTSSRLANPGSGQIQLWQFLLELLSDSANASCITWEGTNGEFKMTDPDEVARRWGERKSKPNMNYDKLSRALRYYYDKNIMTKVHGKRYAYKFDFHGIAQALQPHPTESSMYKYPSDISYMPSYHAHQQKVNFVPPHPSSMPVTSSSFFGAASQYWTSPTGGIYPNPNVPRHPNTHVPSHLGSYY
# How it was run: (§1)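 Human transcription factors fused to GST were expressed in yeast, captured on glutathione beads, given DNA barcodes and pooled with a GST-only negative control. Pools were incubated with 200 nmole of a 16-mer random double-stranded DNA library in Tris/NaCl/DTT/glycerol buffer at room temperature for 30 min. They were then washed, crosslinked with 0.1% formaldehyde, proximity-ligated (BsaI/T4 ligase, 1 h, 37 °C), PCR-amplified and sequenced on an Illumina NextSeq500. Binding signal is each 6-mer's read frequency for a factor divided by its frequency for the GST control.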
# ELK1 = molecular target: T2, ELK1 (Homo sapiens, UniProt P19419 1-428)
# T2 sequence: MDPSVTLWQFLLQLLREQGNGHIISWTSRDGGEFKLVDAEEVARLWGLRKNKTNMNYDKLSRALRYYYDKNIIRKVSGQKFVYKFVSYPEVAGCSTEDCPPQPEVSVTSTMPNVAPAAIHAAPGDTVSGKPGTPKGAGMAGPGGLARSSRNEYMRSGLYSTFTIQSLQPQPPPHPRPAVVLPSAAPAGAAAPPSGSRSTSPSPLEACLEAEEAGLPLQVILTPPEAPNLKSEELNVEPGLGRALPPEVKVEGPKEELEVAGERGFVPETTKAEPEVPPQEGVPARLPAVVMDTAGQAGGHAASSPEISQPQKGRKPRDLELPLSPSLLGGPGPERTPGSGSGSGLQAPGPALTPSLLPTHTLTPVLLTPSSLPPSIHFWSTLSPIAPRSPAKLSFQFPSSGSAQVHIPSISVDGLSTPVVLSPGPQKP
# How it was run: as §1
# GABPA = molecular target: T3, GABPA (Homo sapiens, UniProt Q06546 1-454)
# T3 sequence: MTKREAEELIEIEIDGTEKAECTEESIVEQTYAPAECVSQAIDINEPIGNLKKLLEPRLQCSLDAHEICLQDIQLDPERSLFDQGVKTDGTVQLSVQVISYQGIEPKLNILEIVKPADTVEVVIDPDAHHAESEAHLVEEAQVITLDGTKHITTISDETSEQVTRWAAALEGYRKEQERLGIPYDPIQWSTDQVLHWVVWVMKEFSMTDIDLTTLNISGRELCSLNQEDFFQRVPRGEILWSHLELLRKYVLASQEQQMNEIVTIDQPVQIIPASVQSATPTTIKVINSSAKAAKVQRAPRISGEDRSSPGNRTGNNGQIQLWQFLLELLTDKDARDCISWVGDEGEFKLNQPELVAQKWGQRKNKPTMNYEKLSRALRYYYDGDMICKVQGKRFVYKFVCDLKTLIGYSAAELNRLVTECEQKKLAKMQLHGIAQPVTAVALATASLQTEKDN
# How it was run: as §1
# ERG = molecular target: T4, ERG (Homo sapiens, UniProt P11308 1-479)
# T4 sequence: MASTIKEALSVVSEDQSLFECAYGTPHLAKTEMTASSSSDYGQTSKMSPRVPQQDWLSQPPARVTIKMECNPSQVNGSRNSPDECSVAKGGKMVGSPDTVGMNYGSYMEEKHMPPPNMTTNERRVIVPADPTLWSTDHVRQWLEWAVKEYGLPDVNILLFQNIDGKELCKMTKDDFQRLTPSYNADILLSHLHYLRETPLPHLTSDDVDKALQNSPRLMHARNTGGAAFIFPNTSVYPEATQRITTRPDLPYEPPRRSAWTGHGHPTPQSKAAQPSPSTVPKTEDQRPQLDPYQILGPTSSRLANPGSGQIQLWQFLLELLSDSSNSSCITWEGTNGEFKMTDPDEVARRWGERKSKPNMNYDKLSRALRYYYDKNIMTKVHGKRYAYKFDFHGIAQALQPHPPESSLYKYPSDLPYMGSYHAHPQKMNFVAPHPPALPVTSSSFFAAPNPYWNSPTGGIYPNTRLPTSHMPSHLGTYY
# How it was run: as §1
# ELF1 = ELF1 (Homo sapiens, UniProt P32519 1-619)
# ELF1, sequence (P32519 whole entry): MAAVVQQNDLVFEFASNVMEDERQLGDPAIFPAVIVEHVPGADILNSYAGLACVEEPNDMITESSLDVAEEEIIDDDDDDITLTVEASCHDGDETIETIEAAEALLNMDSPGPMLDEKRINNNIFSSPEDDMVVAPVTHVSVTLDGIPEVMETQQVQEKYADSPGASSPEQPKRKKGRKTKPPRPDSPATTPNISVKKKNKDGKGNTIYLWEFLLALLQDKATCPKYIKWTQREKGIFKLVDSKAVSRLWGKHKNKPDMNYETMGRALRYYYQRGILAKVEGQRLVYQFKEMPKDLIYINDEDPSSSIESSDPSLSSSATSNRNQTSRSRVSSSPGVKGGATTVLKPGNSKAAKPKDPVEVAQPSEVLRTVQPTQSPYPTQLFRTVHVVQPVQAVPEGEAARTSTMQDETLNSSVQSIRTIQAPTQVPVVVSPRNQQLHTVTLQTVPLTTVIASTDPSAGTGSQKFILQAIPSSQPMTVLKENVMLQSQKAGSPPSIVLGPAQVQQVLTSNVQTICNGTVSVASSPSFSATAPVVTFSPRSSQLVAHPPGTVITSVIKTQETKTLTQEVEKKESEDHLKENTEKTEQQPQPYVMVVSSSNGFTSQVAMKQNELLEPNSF
# How it was run: as §1
# SPIB = SPIB (Homo sapiens, UniProt Q01892 1-262)
# SPIB, sequence (Q01892 whole entry): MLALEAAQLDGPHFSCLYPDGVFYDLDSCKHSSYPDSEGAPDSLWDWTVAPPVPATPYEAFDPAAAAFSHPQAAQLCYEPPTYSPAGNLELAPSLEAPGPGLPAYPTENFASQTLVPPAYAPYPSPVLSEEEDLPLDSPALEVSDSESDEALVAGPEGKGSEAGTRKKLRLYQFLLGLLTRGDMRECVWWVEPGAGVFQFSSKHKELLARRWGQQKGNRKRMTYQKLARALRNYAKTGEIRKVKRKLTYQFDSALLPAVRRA
# How it was run: as §1
# ELF4 = ELF4 (Homo sapiens, UniProt Q99607 1-663)
# ELF4, sequence (Q99607 whole entry): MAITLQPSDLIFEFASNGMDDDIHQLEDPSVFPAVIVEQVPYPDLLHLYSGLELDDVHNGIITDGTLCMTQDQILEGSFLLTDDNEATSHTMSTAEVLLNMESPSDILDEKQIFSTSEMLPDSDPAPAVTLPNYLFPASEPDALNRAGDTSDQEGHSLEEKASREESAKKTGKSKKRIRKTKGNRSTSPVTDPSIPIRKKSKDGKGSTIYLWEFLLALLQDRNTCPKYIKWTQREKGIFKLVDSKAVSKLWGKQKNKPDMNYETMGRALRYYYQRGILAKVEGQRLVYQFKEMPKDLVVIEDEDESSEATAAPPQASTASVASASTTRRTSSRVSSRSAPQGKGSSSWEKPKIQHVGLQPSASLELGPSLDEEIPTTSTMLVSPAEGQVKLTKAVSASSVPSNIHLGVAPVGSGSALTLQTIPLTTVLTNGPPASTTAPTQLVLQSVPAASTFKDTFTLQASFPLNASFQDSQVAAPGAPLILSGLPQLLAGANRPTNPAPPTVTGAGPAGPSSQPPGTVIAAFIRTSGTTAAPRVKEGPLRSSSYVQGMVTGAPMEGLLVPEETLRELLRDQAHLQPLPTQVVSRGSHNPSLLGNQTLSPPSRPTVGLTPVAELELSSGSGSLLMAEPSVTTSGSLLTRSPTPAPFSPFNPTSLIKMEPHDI
# How it was run: as §1
# ETV2 = molecular target: T5, ETV2 (Homo sapiens, UniProt O00321 1-342)
# T5 sequence: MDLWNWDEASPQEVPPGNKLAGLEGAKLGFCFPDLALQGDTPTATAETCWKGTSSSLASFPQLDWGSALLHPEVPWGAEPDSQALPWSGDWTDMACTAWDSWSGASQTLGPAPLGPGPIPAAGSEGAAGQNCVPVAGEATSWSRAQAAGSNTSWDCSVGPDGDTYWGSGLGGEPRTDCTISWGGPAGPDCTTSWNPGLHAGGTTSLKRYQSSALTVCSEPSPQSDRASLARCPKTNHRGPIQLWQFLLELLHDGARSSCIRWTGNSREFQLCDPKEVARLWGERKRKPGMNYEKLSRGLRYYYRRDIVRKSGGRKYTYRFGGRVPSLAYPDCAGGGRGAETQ
# How it was run: as §1
# ELF3 = molecular target: T6, ELF3 (Homo sapiens, UniProt P78545 1-371)
# T6 sequence: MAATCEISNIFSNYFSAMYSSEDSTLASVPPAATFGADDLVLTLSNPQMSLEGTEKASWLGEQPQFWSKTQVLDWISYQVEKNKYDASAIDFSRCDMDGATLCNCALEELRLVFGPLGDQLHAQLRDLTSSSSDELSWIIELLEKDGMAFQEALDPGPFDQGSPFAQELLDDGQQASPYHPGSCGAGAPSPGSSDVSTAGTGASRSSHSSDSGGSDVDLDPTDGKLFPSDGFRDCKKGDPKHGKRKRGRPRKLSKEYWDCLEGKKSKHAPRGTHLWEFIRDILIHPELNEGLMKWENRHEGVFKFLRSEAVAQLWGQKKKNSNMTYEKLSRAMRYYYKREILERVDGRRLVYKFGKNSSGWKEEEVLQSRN
# How it was run: as §1
# ETV1 = ETV1 (Homo sapiens, UniProt P50549 1-477)
# ETV1, sequence (P50549 whole entry): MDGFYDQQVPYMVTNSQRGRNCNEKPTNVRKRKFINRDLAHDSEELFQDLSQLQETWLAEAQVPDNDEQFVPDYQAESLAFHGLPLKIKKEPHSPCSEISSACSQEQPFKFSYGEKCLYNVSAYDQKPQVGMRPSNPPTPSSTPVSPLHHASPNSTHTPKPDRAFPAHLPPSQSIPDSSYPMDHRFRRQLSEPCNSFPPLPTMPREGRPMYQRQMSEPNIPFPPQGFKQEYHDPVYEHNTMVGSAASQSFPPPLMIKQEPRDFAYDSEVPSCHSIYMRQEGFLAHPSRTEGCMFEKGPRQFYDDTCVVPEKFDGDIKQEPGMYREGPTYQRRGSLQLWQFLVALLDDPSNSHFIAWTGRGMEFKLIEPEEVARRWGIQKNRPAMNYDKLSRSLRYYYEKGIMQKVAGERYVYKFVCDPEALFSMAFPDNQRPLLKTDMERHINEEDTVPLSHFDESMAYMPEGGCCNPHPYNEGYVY
# How it was run: as §1
# ETV3L = molecular target: T7, ETV3L (Homo sapiens, UniProt Q6ZN32 1-361)
# T7 sequence: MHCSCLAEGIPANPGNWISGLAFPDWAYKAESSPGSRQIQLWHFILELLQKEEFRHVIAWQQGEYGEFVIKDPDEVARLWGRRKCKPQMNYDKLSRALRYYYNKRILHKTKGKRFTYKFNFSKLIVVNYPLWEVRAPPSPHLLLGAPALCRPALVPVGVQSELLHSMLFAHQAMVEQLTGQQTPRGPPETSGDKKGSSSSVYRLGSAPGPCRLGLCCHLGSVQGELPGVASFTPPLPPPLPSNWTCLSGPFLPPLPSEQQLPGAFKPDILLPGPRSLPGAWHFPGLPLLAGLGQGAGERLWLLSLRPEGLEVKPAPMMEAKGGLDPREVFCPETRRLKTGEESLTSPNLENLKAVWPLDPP
# How it was run: as §1
# ETS2 = molecular target: T8, ETS2 (Homo sapiens, UniProt P15036 1-469)
# T8 sequence: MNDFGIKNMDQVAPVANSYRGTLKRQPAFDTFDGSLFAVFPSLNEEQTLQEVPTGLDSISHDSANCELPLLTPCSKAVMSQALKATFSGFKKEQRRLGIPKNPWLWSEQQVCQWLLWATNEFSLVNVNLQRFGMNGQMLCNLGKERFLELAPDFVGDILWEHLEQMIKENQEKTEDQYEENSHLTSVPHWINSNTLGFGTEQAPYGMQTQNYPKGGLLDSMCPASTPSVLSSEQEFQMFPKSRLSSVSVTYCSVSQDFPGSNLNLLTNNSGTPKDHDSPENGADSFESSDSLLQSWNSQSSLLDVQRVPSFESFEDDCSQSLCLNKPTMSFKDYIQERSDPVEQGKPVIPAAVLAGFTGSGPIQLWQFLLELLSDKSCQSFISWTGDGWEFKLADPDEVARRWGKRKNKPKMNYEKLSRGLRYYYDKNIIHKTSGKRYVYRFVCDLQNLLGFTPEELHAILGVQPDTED
# How it was run: as §1
# ETV7 = molecular target: T9, ETV7 (Homo sapiens, UniProt Q9Y603 1-341)
# T9 sequence: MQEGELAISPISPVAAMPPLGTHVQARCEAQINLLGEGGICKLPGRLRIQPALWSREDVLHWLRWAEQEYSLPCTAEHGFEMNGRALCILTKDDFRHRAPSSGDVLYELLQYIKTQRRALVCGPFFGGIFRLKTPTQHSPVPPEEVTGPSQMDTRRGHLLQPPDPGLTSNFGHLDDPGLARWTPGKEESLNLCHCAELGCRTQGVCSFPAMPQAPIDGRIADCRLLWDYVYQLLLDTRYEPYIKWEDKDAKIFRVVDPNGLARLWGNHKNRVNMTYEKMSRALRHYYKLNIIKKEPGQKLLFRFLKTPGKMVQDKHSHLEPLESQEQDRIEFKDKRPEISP
# How it was run: as §1
# ETV3 = molecular target: T10, ETV3 (Homo sapiens, UniProt P41162-2 1-143)
# T10 sequence: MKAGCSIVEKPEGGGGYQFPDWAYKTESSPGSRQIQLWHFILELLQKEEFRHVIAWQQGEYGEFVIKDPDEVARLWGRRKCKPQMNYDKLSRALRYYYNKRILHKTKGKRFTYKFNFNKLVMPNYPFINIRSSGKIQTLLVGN
# How it was run: as §1
# ETV6 = ETV6 (Homo sapiens, UniProt P41212 1-452)
# ETV6, sequence (P41212 whole entry): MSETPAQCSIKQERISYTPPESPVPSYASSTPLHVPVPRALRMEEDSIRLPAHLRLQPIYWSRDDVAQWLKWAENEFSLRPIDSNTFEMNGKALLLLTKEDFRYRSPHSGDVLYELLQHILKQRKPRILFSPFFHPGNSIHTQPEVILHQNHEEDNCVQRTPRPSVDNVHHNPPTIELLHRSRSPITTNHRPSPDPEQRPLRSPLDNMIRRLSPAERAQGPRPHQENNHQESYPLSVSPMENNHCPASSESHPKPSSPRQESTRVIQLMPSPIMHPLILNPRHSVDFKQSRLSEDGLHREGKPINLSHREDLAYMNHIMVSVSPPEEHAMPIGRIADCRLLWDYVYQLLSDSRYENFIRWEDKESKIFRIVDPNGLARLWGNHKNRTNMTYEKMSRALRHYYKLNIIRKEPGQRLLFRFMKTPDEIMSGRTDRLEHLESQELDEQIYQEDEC
# How it was run: as §1
sequence,measurement,setting,value
TCAGAT,binding signal,FLI1,"1.01 fold enrichment (6-mer frequency, TF over GST control)"
same,binding signal,ELK1,"1.05 fold enrichment (6-mer frequency, TF over GST control)"
same,binding signal,GABPA,"1.03 fold enrichment (6-mer frequency, TF over GST control)"
same,binding signal,ERG,"1.06 fold enrichment (6-mer frequency, TF over GST control)"
same,binding signal,ELF1,"1.04 fold enrichment (6-mer frequency, TF over GST control)"
same,binding signal,SPIB,"1.02 fold enrichment (6-mer frequency, TF over GST control)"
same,binding signal,ELF4,"1.02 fold enrichment (6-mer frequency, TF over GST control)"
same,binding signal,ETV2,"1.08 fold enrichment (6-mer frequency, TF over GST control)"
same,binding signal,ELF3,"1.08 fold enrichment (6-mer frequency, TF over GST control)"
same,binding signal,ETV1,"1.05 fold enrichment (6-mer frequency, TF over GST control)"
same,binding signal,ETV3L,"1 fold enrichment (6-mer frequency, TF over GST control)"
same,binding signal,ETS2,"1.02 fold enrichment (6-mer frequency, TF over GST control)"
same,binding signal,ETV7,"1.03 fold enrichment (6-mer frequency, TF over GST control)"
same,binding signal,ETV3,"1.02 fold enrichment (6-mer frequency, TF over GST control)"
same,binding signal,ETV6,"1.08 fold enrichment (6-mer frequency, TF over GST control)"

# Reference: publication PMC7862700, “An all-to-all approach to the identification of sequence-specific readers for epigenetic DNA modifications on cytosine”
